Where “and” joins values, the source holds several entries; their conditions need not be identical. Identical values can stand only once. Results filed as inconclusive are left out. Calls of active or inactive are those of the source. Calls come from the whole dose curve; as a rule, active = well fitted inhibition curve with a large enough effect; inconclusive = small, poorly fitted or top-dose-only effect; inactive = flat fitted curve, though single readings scatter. Where a SMILES comes first, the peptide text is derived from it. [ ]: non-standard residue; d: D form. pGlu = O=C1CC[C@@H](C(=O)O)N1
Each compound was assayed on KB-3-1 (assay: Cytotoxic Profiling of Annotated Libraries Using Quantitative High-Throughput Screening (AID 1296008; note: nearly all actives have a fitted effect of over 60% in size)). Conditions: Five cell lines viability, CellTiter-Glo ATP luminescence, 48-72 h; max response: hits give low values.
In short: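 Cells exposed to compounds for 48 or 72 hr at 37 degrees Celsius. Viability read as ATP-coupled luminescence with CellTiter-Glo after 10 min at room temperature.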
In the case of `CCCCC[C@H](O)/C=C/[C@H]1[C@H](O)CC(=O)[C@@H]1CCCCCCC(=O)O`, the max response is reported as 3.75% (inactive). For H-RKDVY-OH, the max response was -14.8% (inactive). For `COc1ccc([C@@H]2CC(=O)c3c(O)cc(O[C@@H]4O[C@H](CO[C@@H]5O[C@@H](C)[C@H](O)[C@@H](O)[C@H]5O)[C@@H](O)[C@H](O)[C@H]4O)cc3O2)cc1O`, the max response was -3.21% (inactive). For `NC(=O)c1cc[n+](CC2=C(C(=O)O)N3C(=O)[C@@H](NC(=O)C(c4ccccc4)S(=O)(=O)[O-])[C@H]3SC2)cc1` (some centres not stated), the max response was 1.04% (inactive). For `CC[C@H]1NC(=O)[C@@H](NC(=O)c2ncccc2O)[C@@H](C)OC(=O)[C@H](c2ccccc2)NC(=O)[C@@H]2CC(=O)CCN2C(=O)[C@H](Cc2ccccc2)N(C)C(=O)[C@@H]2CCCN2C1=O`, the max response was 2% (inactive). For `CC[C@H](C)[C@H](NC(=O)[C@H](Cc1ccccc1)NC(=O)[C@H](C)NC(=O)[C@H](CC(=O)O)NC(=O)[C@H](CCCCN)NC(=O)[C@H](CO)NC(=O)[C@@H]1CCCN1C(=O)[C@@H]1CCC(=O)N1)C(=O)NCC(=O)N[C@@H](CC(C)C)C(=O)N[C@@H](CCSC)C(N)=O` ([pGlu]PSKDAFIGLM-NH2), the max response was 17.8% (inactive). With `CC(C)[C@@H]1CC[C@@H](C)C[C@H]1OC(=O)c1ccccc1O` the max response was -4.38% (inactive). For `O=[N+]([O-])O[C@@H]1CO[C@H]2[C@@H]1OC[C@@H]2O`, the max response was -3.81% (inactive). `NC[C@@H]1CC[C@@H](N)[C@@H](O[C@H]2[C@H](O)[C@@H](O[C@H]3O[C@H](CO)[C@@H](O)[C@H](N)[C@H]3O)[C@H](N)C[C@@H]2N)O1` was tested, and the max response was 0.761% (inactive). For `Cc1ccc(S(=O)(=O)NC(=O)N[C@@H](C)Cc2ccccc2)cc1`, the max response was 4.03% (inactive). With `CCOC(=O)[C@H](CS)NCCN[C@@H](CS)C(=O)OCC` the max response was 6.15% (inactive). `O=C1C2CC3CC1CC(O)(C3)C2` was tested, and the max response was 2.59% (inactive). For `NC(N)=NCC1COC2(CCCCC2)O1` (configuration not stated), the max response was 1.43% (inactive). `COc1ccc2cc([C@H](C)CO)ccc2c1` was tested, and the max response was 0.171% (inactive). `CC1(C)S[C@@H]2[C@H](N3C(=O)C(c4ccccc4)NC3(C)C)C(=O)N2[C@H]1C(=O)O` (some centres not stated) was tested, and the max response was 3.76% (inactive). In the case of `C[C@H](NCCc1ccc(O)cc1)[C@H](O)c1ccc(O)cc1`, the max response is reported as -13.6% (inactive). `CC(=O)OCC1=C(C(=O)O)N2C(=O)[C@@H](NC(=O)Cc3ccccc3)[C@H]2SC1` was tested, and the max response was -5.45% (inactive). In the case of `NC[C@@H]1O[C@H](O[C@H]2[C@@H](O)[C@H](O[C@@H]3[C@@H](O)[C@H](N)C[C@H](N)[C@H]3O[C@H]3O[C@H](CO)[C@@H](O)[C@H](O)[C@H]3N)O[C@@H]2CO)[C@H](N)[C@@H](O)[C@@H]1O`, the max response is reported as 5.13% (inactive). In the case of `CO/N=C(\C(=O)N[C@@H]1C(=O)N2C(C(=O)O)=C(CSc3nc(C)c(CC(=O)O)s3)CS[C@H]12)c1csc(N)n1`, the max response is reported as 2.01% (inactive). `Nc1nc2c(c(=O)[nH]1)N(C=O)C(CNc1ccc(C(=O)N[C@@H](CCC(=O)O)C(=O)O)cc1)CN2` (some centres not stated) was tested, and the max response was 0.559% (inactive). `NC[C@H]1O[C@H](O[C@H]2[C@H](O)[C@@H](O[C@H]3O[C@H](CO)[C@@H](O)[C@H](N)[C@H]3O)[C@H](N)C[C@@H]2N)[C@H](O)[C@@H](O)[C@@H]1O` was tested, and the max response was 14.5% (inactive). `CCCCC/C=C\CCC(=O)N[C@H]1[C@H](Oc2c3cc4cc2Oc2ccc(cc2Cl)[C@@H](O[C@@H]2O[C@H](CO)[C@@H](O)[C@H](O)[C@H]2NC(C)=O)[C@@H]2NC(=O)[C@H](NC(=O)[C@@H]4NC(=O)[C@H]4NC(=O)[C@@H](Cc5ccc(c(Cl)c5)O3)NC(=O)[C@H](N)c3ccc(O)c(c3)Oc3cc(O)cc4c3)c3ccc(O)c(c3)-c3c(O[C@H]4O[C@H](CO)[C@@H](O)[C@H](O)[C@@H]4O)cc(O)cc3[C@@H](C(=O)O)NC2=O)O[C@H](CO)[C@@H](O)[C@@H]1O` was tested, and the max response was -12.7% (inactive). In the case of `CO/N=C(\C(=O)N[C@@H]1C(=O)N2C(C(=O)O)=C(CSc3nnnn3C)CS[C@H]12)c1csc(N)n1`, the max response is reported as -10.7% (inactive). `CC(=O)Nc1c(I)c(C(=O)N[C@H]2C(O)O[C@H](CO)[C@@H](O)[C@@H]2O)c(I)c(N(C)C(C)=O)c1I` (some centres not stated) was tested, and the max response was -7.33% (inactive). With `C[C@@H]1NC(=O)[C@@H](N)CNC(=O)[C@H](C2CCNC(N)=N2)NC(=O)/C(=C/NC(N)=O)NC(=O)[C@H](CNC(=O)C[C@@H](N)CCCN)NC1=O` (some centres not stated) the max response was -2.35% (inactive) and -9.97% (inactive). In the case of `CC(O)[C@H]1CC[C@H]2[C@@H]3CC[C@@H]4C[C@@H](O)CC[C@]4(C)[C@H]3CC[C@]12C` (some centres not stated), the max response is reported as -16.3% (inactive). With `NC(=O)OC[C@@H]1[C@H](NC(=O)/C(=N\OCC(=O)O)c2csc(N)n2)C(=O)N1S(=O)(=O)O` the max response was -1.39% (inactive).

— PubChem BioAssay (NCATS)
% is set by controls: 0 for no effect and ±100 for the full control effect.
